Assay [1] is described as follows: NCI Yeast Anticancer Drug Screen. Data for the rad50 strain (AID 155).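 Further: 0% = growth of vehicle-only cultures of the same strain.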 To be noted: S. cerevisiae rad50 strain growth inhibition, hits give high values. In outline:
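Readout: growth inhibition relative to vehicle-treated cultures. Compound exposure was carried out in a genetically defined yeast strain deficient in DNA damage repair.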

A short description of assay [2]: NCI Yeast Anticancer Drug Screen. Data for the mec2-1 strain (AID 157). To be noted: S. cerevisiae mec2-1 strain, hits give high values. In outline: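 Cells of the genetically defined mec2-1 yeast strain are incubated with test compound. Inhibition of growth is calculated against vehicle-treated controls.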
The nature of assay [3]: NCI Yeast Anticancer Drug Screen. Data for the sgs1 mgt1 strain (AID 161).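 Further: 0% = growth of cultures given vehicle only.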 To be noted: S. cerevisiae sgs1 mgt1 strain, hits give high values. In outline:
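Mutant yeast exposed to compound; growth scored against vehicle-only wells.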

Assay [4] is described as follows: NCI Yeast Anticancer Drug Screen. Data for the cln2 rad14 strain (AID 165).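 Further: 0% = growth equal to vehicle treated cultures.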 To be noted: S. cerevisiae cln2 rad14 strain, hits give high values. In outline: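 The screen exposed genetically defined yeast (cln2 rad14) to test compounds and scored growth inhibition relative to vehicle-treated controls.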
Assay [5] is described as follows: NCI Yeast Anticancer Drug Screen. Data for the bub3 strain (AID 167). The settings on record: S. cerevisiae bub3 mutant strain, hits give high values. The essentials:
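Readout: yeast growth inhibition, expressed relative to vehicle-only wells. The test organism is a mutant strain from a panel with lesions in DNA repair or checkpoint genes.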

Assay [6] can be described thus: NCI Yeast Anticancer Drug Screen. Data for the mlh1 rad18 strain (AID 175). The settings on record: S. cerevisiae mlh1 rad18 strain growth inhibition, hits give high values. In outline: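 Compound-treated yeast growth, normalised to vehicle controls. Strain bears defined DNA repair mutations.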
[7] abbreviates: at 5.0 µM (retest, dose inferred, filed as 0.5).
Where [8] appears, read: at 50.0 µM (retest, dose inferred, filed as 5.0).

Our source for the growth inhibition values is PubChem BioAssay (NCI).

The structures appear in SMILES notation. Compounds without any hit were thinned out: in the full panel of roughly 79,000, 15% have a hit. Unmarked numbers belong to inactive results. Active and inactive are the calls of the source. No stated cut-off is given here; in the data, active means growth inhibition above about 70%; inactive means the rest.

`NC(=S)N1N=C2c3ccccc3CCC[C@H]2[C@@H]1c1ccccc1`: the growth inhibition in assay [1] (setting [7]) is 23%; in assay [1] (setting [8]) it was 34%; in assay [1] (at 50.0 µM), 73.2% (active); in assay [2] (setting [7]), 16%; in assay [2] (setting [8]), 27%; in assay [2] (at 50.0 µM), 70.1% (active). The growth inhibition is 21% in assay [3] (setting [7]); 43% in assay [3] (setting [8]); 77.1% (active) in assay [3] (at 50.0 µM); 12% in assay [4] (setting [7]); 13% in assay [4] (setting [8]); 63.9% in assay [4] (at 50.0 µM). Further, the growth inhibition in assay [5] (setting [7]) was 25%; in assay [5] (setting [8]), 47%; in assay [5] (at 50.0 µM), 74.2% (active); in assay [6] (setting [7]) it was 17%; in assay [6] (setting [8]) it was 48%; in assay [6] (at 50.0 µM), 69.5%.

`O=[N+]([O-])c1ccc(CO)o1`: the growth inhibition in assay [1] (setting [7]) was 10%; in assay [1] (setting [8]), 68%; in assay [1] (at 50.0 µM), 93.1% (active); in assay [2] (setting [7]), 0%; in assay [2] (setting [8]), 10%; in assay [2] (at 50.0 µM), 38.8%. The growth inhibition in assay [3] (setting [7]) is 2%; in assay [3] (setting [8]), 14%; in assay [3] (at 50.0 µM), 76.4% (active); in assay [4] (setting [7]), 3%; in assay [4] (setting [8]), -2%; in assay [4] (at 50.0 µM), 29.1%. Also, the growth inhibition in assay [5] (setting [7]) was 0%; in assay [5] (setting [8]), 1%; in assay [5] (at 50.0 µM) it was 26.7%; in assay [6] (setting [7]) it was 6%; in assay [6] (setting [8]), 33%; in assay [6] (at 50.0 µM) it was 84.5% (active).

Regarding `CCOC(CCl)Oc1c(C(C)C)cc(C(C)C)c(Cl)c1C` (configuration not stated), the growth inhibition in assay [1] (setting [7]) is 0%; in assay [1] (setting [8]), 20%; in assay [1] (at 50.0 µM), 97.5% (active); in assay [2] (setting [7]) it was -1%; in assay [2] (setting [8]), 57%; in assay [2] (at 50.0 µM), 96.7% (active). In addition, the growth inhibition is 1% in assay [3] (setting [7]); 49% in assay [3] (setting [8]); 97.7% (active) in assay [3] (at 50.0 µM); 4% in assay [4] (setting [7]); 26% in assay [4] (setting [8]); 96.7% (active) in assay [4] (at 50.0 µM). The growth inhibition is -3% in assay [5] (setting [7]); 19% in assay [5] (setting [8]); 97.3% (active) in assay [5] (at 50.0 µM); -1% in assay [6] (setting [7]); 27% in assay [6] (setting [8]); 95% (active) in assay [6] (at 50.0 µM).

Regarding `COC(C(=O)C1=C2Oc3c4c(cc(O)c3C(=O)C2C2=C(CCCC2)C1=O)OC(C)(C)C=C4)C(C)CCC=C(C)C` (configuration not stated), the growth inhibition in assay [1] (setting [7]) is 6%; in assay [1] (setting [8]) it was 90% (active); in assay [1] (at 50.0 µM) it was 74.2% (active); in assay [2] (setting [7]) it was -1%; in assay [2] (setting [8]), 90% (active); in assay [2] (at 50.0 µM) it was 79% (active). The growth inhibition in assay [3] (setting [7]) was 3%; in assay [3] (setting [8]), 90% (active); in assay [3] (at 50.0 µM), 78.5% (active); in assay [4] (setting [7]) it was -5%; in assay [4] (setting [8]), 90% (active); in assay [4] (at 50.0 µM), 80.9% (active). Also, the growth inhibition in assay [5] (setting [7]) was 4%; in assay [5] (setting [8]), 92% (active); in assay [5] (at 50.0 µM), 78% (active); in assay [6] (setting [7]), 4%; in assay [6] (setting [8]), 92% (active); in assay [6] (at 50.0 µM), 80.2% (active).

As for `O=[N+]([O-])c1c[nH]c2ncnc(SCc3ccccc3)c12`, the growth inhibition in assay [1] (setting [7]) was 98% (active); in assay [1] (setting [8]), 98% (active); in assay [1] (at 50.0 µM) it was 100% (active); in assay [2] (setting [7]), 99% (active); in assay [2] (setting [8]), 99% (active); in assay [2] (at 50.0 µM), 99.3% (active). Moreover, the growth inhibition in assay [3] (setting [7]) was 99% (active); in assay [3] (setting [8]), 99% (active); in assay [3] (at 50.0 µM) it was 99.2% (active); in assay [4] (setting [7]), 86% (active); in assay [4] (setting [8]), 99% (active); in assay [4] (at 50.0 µM) it was 94.3% (active). In addition, the growth inhibition in assay [5] (setting [7]) is 97% (active); in assay [5] (setting [8]) it was 99% (active); in assay [5] (at 50.0 µM), 98.7% (active); in assay [6] (setting [7]), 98% (active); in assay [6] (setting [8]) it was 98% (active); in assay [6] (at 50.0 µM), 98.9% (active).

Turning to `CN(C)c1ccc(-c2c(C#N)c(-c3ccccc3)n(NS(=O)(=O)c3ccccc3)c(=O)c2C#N)cc1`, the growth inhibition was 19% in assay [1] (setting [7]); 36% in assay [1] (setting [8]); 71% (active) in assay [1] (at 50.0 µM); 23% in assay [2] (setting [7]); 32% in assay [2] (setting [8]); 75.5% (active) in assay [2] (at 50.0 µM). Also, the growth inhibition in assay [3] (setting [7]) is 34%; in assay [3] (setting [8]), 50%; in assay [3] (at 50.0 µM) it was 75.2% (active); in assay [4] (setting [7]), 44%; in assay [4] (setting [8]) it was 53%; in assay [4] (at 50.0 µM) it was 80.8% (active). For the same molecule, the growth inhibition in assay [5] (setting [7]) is 54%; in assay [5] (setting [8]) it was 51%; in assay [5] (at 50.0 µM), 76.2% (active); in assay [6] (setting [7]) it was 17%; in assay [6] (setting [8]), 31%; in assay [6] (at 50.0 µM), 72.2% (active).

As for `CC(C)c1cc2c(cc1O)C(O)C1(O)CCCC(C)(C)[C@H]1CC2` (some centres not stated), the growth inhibition was -6% in assay [1] (setting [7]); 99% (active) in assay [1] (setting [8]); 91.4% (active) in assay [1] (at 50.0 µM); -1% in assay [2] (setting [7]); 100% (active) in assay [2] (setting [8]); 93.7% (active) in assay [2] (at 50.0 µM). In addition, the growth inhibition in assay [3] (setting [7]) was -1%; in assay [3] (setting [8]), 99% (active); in assay [3] (at 50.0 µM), 93% (active); in assay [4] (setting [7]), -11%; in assay [4] (setting [8]), 99% (active); in assay [4] (at 50.0 µM), 91.6% (active). Also, the growth inhibition was 6% in assay [5] (setting [7]); 99% (active) in assay [5] (setting [8]); 93% (active) in assay [5] (at 50.0 µM); -3% in assay [6] (setting [7]); 99% (active) in assay [6] (setting [8]); 91.8% (active) in assay [6] (at 50.0 µM).

For `CN(C)c1ccc(/C=C(\NC(=O)c2ccccc2)c2nc3ccccc3s2)cc1`, the growth inhibition was 35% in assay [1] (setting [7]); 96% (active) in assay [1] (setting [8]); 97.1% (active) in assay [1] (at 50.0 µM); 20% in assay [2] (setting [7]); 97% (active) in assay [2] (setting [8]); 97.2% (active) in assay [2] (at 50.0 µM). Besides, the growth inhibition in assay [3] (setting [7]) was 61%; in assay [3] (setting [8]) it was 97% (active); in assay [3] (at 50.0 µM) it was 98% (active); in assay [4] (setting [7]), 17%; in assay [4] (setting [8]), 95% (active); in assay [4] (at 50.0 µM), 97.3% (active). In addition, the growth inhibition in assay [5] (setting [7]) is 37%; in assay [5] (setting [8]) it was 97% (active); in assay [5] (at 50.0 µM), 95% (active).

On to `NC(CCCCCC(N)C(=O)O)C(=O)O` (configuration not stated), for which the growth inhibition is -165% in assay [1] (setting [7]); -146% in assay [1] (setting [8]); 15.1% in assay [1] (at 50.0 µM); -50% in assay [2] (setting [7]); -54% in assay [2] (setting [8]); 9.1% in assay [2] (at 50.0 µM). Also, the growth inhibition in assay [3] (setting [7]) was -66%; in assay [3] (setting [8]), -66%; in assay [3] (at 50.0 µM), 14.9%; in assay [4] (setting [7]), -60%; in assay [4] (setting [8]) it was -83%; in assay [4] (at 50.0 µM), 76.8% (active). Further, the growth inhibition in assay [5] (setting [7]) is -67%; in assay [5] (setting [8]), -71%; in assay [5] (at 50.0 µM), 18.8%; in assay [6] (setting [7]) it was -241%; in assay [6] (setting [8]), -121%; in assay [6] (at 50.0 µM), 3.05%.

As for `O=C1Nc2ccccc2SC1c1ccccc1` (configuration not stated), the growth inhibition in assay [1] (setting [7]) was 3%; in assay [1] (setting [8]) it was 97% (active); in assay [1] (at 50.0 µM), 98.2% (active); in assay [2] (setting [7]), 15%; in assay [2] (setting [8]) it was 99% (active); in assay [2] (at 50.0 µM) it was 99.6% (active). The growth inhibition in assay [3] (setting [7]) was -2%; in assay [3] (setting [8]) it was 99% (active); in assay [3] (at 50.0 µM) it was 99.5% (active); in assay [4] (setting [7]) it was 10%; in assay [4] (setting [8]) it was 99% (active); in assay [4] (at 50.0 µM) it was 98.8% (active). The growth inhibition was 19% in assay [5] (setting [7]); 98% (active) in assay [5] (setting [8]); 99.3% (active) in assay [5] (at 50.0 µM); 10% in assay [6] (setting [7]); 99% (active) in assay [6] (setting [8]); 98.8% (active) in assay [6] (at 50.0 µM).
